Source: ChEMBL document CHEMBL3988442, “University of Dundee, Small-Polar-MMV Screening Library” (2021)
The campaign covered roughly 38,000 compounds. About 1,200 (3.2%) showed an effect of 50% or more. The median lay at about -58%. For the sample, strong results were picked, then their nearest neighbours and some compounds at random.

What follows are molecules tested on Plasmodium falciparum (assay: Calibr Malaria Delayed Death Assay SOP). Conditions: concentration 4.99e-06 (unit not given; other assays of the set use mol/L).
Format: functional, organism-based
Parameters: scale not given: in the data most compounds retested in dose-response had high values

SMILES | Percent Effect [%]
Cc1cccc2nc(CNCc3cccc4c3OCCCO4)cn12 | 46.47
Cn1cnnc1CCC(=O)N1CCCC(OCc2cccnc2)C1 (stereo not given) | -207.3
CNc1cncc(C2CCCN2Cc2ccnc(N3CCCC3)n2)n1 (stereo not given) | -40.21
COc1ccc(C(C)CCNC2CCN(c3ccccn3)CC2)cc1 (stereo not given) | 67.25
Cn1ccnc1CN1CCCN(C(=O)c2ccc(Cl)o2)CC1 | -26.42
COC(=O)c1cccc(C(=O)N(C)Cc2cccc(F)c2)c1 | -135.6
O=C1CC(NS(=O)(=O)c2ccc3ccccc3c2)CN1 (stereo not given) | -65.16
Cn1ccnc1CN1CCN(CC(=O)NCc2ccccc2F)CC1 | -19.05
COC1CCN(CCNC(=O)NCC(C)c2cccc(C)c2)CC1 (stereo not given) | 54
CN(CCCO)C(=O)c1cc(COc2ccc3c(c2)CCCC3)on1 | -142.4
CC(C)CN1CC(C(=O)NCCOc2ccc3c(c2)OCO3)CC1=O (stereo not given) | -115.4
CCOc1ccc2[nH]c(=O)c(CN3CCN(S(N)(=O)=O)CC3)cc2c1 | -148.7
Clc1ccc2c(c1)C=C(CNC1CCc3ncnn3C1)CO2 (stereo not given) | -63.09
Fc1cnc(N2CC[C@@H](N3CCOCC3)[C@@H]2Cc2ccccc2)nc1 | -55.08
CCn1cc(CNCC(c2ccc(C)s2)N2CCOCC2)cn1 (stereo not given) | 64.77
CNC(=O)CN1CCC(CN(C)Cc2ccccc2N(C)C)CC1 | -85.31
Cc1ccc(CNC2CCN(CCc3ccncc3)CC2)s1 | -5.622
Cc1nn(C)cc1-c1cc(C(F)(F)F)nc(NC2CCCCC2)n1 | -100.7
COCCn1cc(CC(=O)Nc2cc(C)n(C)n2)c2ccccc21 | -50.35
CC(C)(C)n1cc(C2=CCN(CCNC(N)=O)CC2)cn1 | -173.3
Cn1cc(C[C@H]2[C@H](O)CCN2Cc2ccncc2)cn1.O=C(O)C(F)(F)F.O=C(O)C(F)(F)F | -36.65
O=C(Cn1ccc2ccc(F)cc21)NC[C@@H]1CCCN2CCCC[C@H]12 | 36.3
Cc1ccc(C2(CN(C)Cc3sccc3C)CCNCC2)nc1 | 76.73

SMILES | Percent Effect [%]
COCC1c2c(cnn2C)CCN1C(=O)c1cccn1C.O=C(O)C(F)(F)F (stereo not given) | -111.1
CC(=O)N1CCc2nc(N(C)C)nc(NCCc3ccccc3)c2CC1 | -47.75
CCOc1ccnc(N2CCCN(c3nc(CC)ns3)CC2)n1 | -65.97
Cn1c2ccc(F)cc2c2ncn(CCN3CCOCC3)c(=O)c21 | -139.8
OC(CNc1ccncn1)CN1CCCCCC1 (stereo not given) | -2.039
CC1CCN(CCNC(=O)c2ccn(-c3ccccc3)n2)CC1 | 21.68
CCC1CN(CC(=O)NCCN(CC)CC)c2ccccc2S1 (stereo not given) | 75.77
Cc1ccc(C2CN(CCS(C)(=O)=O)CCO2)c(C)c1 (stereo not given) | -57.06
COc1cccc(CN2CC[C@H](c3nnc(C)o3)C2)c1 | -103.2
Cc1ccc([C@]2(O)CC[C@H]3CN(Cc4cccnc4)C[C@H]32)nc1 | -69.34
N#Cc1cccc(CN2CC[C@@H]3CN(c4ncccn4)CCO[C@@H]3C2)c1.O=C(O)C(F)(F)F | -75.88
CCSc1nc2ccccc2c(=O)n1OCC(=O)OC | -35.88
O=C1CC(CNc2cncc(Cl)n2)c2ccccc2N1 (stereo not given) | 64.58
CCc1ccc(C2c3nc[nH]c3CCN2Cc2nccn2CC)nc1 (stereo not given) | 89.79
COCCN(C)C[C@@H]1CN(C(=O)C(C)(C)c2ccccc2)C[C@@H]1CO | 29.59
COc1nc2c(cc1C(=O)N1CCCCC1c1ccccn1)CCC2 (stereo not given) | -121.2
CN1CCNC(=O)C12CCN(Cc1ccco1)CC2.O=C(O)C(F)(F)F.O=C(O)C(F)(F)F | -34.77
CN1CCC2(CC1)CC(NC(=O)c1csnn1)c1ccccc1O2.O=C(O)C(F)(F)F (stereo not given) | -14.05
Oc1ccc(N2CCC(Cc3ccccc3)CC2)nn1 | -73.68
Cn1c(N2CCOCC2)nc2cc(C(=O)N3CC(O)CO3)ccc21 (stereo not given) | -166.7
COc1cccc(CCC2CCCN(C(=O)c3ccccn3)C2)c1 (stereo not given) | -27.65
Cc1ccc(N2CCc3ncnc(N(C)C)c3CC2)nn1 | -119.5
N#CCCN(Cc1cccnc1)C(=O)c1ccn(-c2ccccc2)n1 | -29.34

SMILES | Percent Effect [%]
O=C1c2ccccc2C(=O)N1CC(O)Cn1nc(-c2cccs2)oc1=O (stereo not given) | 1.705
Cc1nc2n(n1)CC(NCc1c(Cl)ccc3cccnc13)CC2 (stereo not given) | -131.5
Fc1cccc(N2CCCC3(CN(Cc4cccnc4)CCO3)C2)c1.O=C(O)C(F)(F)F.O=C(O)C(F)(F)F.O=C(O)C(F)(F)F (stereo not given) | 64.23
Cc1ccnc(N2CCC(NCCOc3ccccc3)CC2)n1 | 9.901
CC(C)(C)c1n[nH]c(C2CN(C(=O)Cn3ccccc3=O)CCO2)n1 (stereo not given) | -54.87
N#Cc1cnc2c(F)cc(F)cc2c1NC1CCN(CC(N)=O)CC1 | -21.61
CC(C)c1cc(NC(=O)c2ccc([S+]([O-])C(C)C)cc2)[nH]n1 (stereo not given) | -180.3
Cc1cccc(NC(=O)c2[nH]nc(C(C)C)c2Br)n1 | 55.91
Cc1ccc2nc(CN3CCC(O)(CN4CCCC4)CC3)cc(O)c2c1 | -44.54
N#CCCSc1nnc(Cc2ccccc2F)o1 | 0.1656
CCc1nccn1CCNC1CCN(c2nc3ccc(Cl)cc3s2)CC1 | 85.53
O=C(Cc1ccncc1)N1CCC2(CC1)CC(c1ccccc1)CO2.O=C(O)C(F)(F)F (stereo not given) | -32.94
COCC(=O)N1CCCN(Cc2cc(C(C)C)no2)CC1 | -33.31
Cc1cc(C)n(C2CN(CC(=O)N(C)Cc3ccc(C)o3)C2)n1 | -1.347
Cc1nn(CC(=O)NCC2(C(N)=O)CCOCC2)c(C)c1Cl | -63.22
CNC(=O)CS(=O)(=O)C1CCN(S(=O)(=O)c2ccccc2Cl)CC1 | -120
CN(Cc1ccccn1)C1CC2(CCN(Cc3ccccn3)CC2)C1.O=C(O)C(F)(F)F.O=C(O)C(F)(F)F | -38.28
c1ccc(-c2noc(CCCN3CCCC3Cn3cccn3)n2)cc1 (stereo not given) | 29.02
COc1ncc(-c2cc(NC3CCCC3)nc3[nH]ccc23)c(OC)n1 | 74.29
COc1ccc(CN2C[C@@H](CN(C)C)[C@@H](CO)C2)c(Cl)c1OC | -21.55
COc1ccc(CNCC2CN(C3CC3)CCO2)cc1F (stereo not given) | -41.72
OC(CNC1CCOCC1)c1ccc(Cl)c(F)c1 (stereo not given) | 49.48
NC(=O)CCNC(=O)C1(N2CCCCC2)Cc2ccccc2C1 | -32.27

SMILES | Percent Effect [%]
Cc1csc2ncc(-c3ccnc(N4CCC[C@@H]4CO)n3)c(=O)n12 | -191.9
Cc1cccc(CN2CCC(NS(C)(=O)=O)CC2)n1 | -83.22
Cc1noc2nc(C3CC3)c(Cl)c(C(=O)O)c12 | -135.9
COCCn1cc(CC(=O)Nc2nc[nH]n2)c2ccccc21 | -106.6
CCS(=O)(=O)N1CCC2(CC1)c1ncc(-c3cccnc3)n1CCN2C | -142.7
CN(Cc1ccc(N2CCOCC2)cc1)Cc1noc(C(C)(C)C)n1 | -81.05
CN1CCN(c2ccccc2CNC(=O)Cc2ccccc2F)CC1 | 75.84
Cc1ccc(-c2cc(C(=O)NCCCc3csc(N)n3)[nH]n2)s1 | 65.08
Cc1cc(S(=O)(=O)NCC2CNCCOC2)c(C)cc1Cl (stereo not given) | 75.13
CCN(Cc1csc(C)n1)c1cccc(CO)c1 | -39.75
O=C(NC1CC2(CCN(CCO)CC2)Oc2ccccc21)c1csnn1 (stereo not given) | -18.14
Cc1csc2c(=O)n3c(nc12)CCN(C(=O)c1ccnn1C)CC3 | -147.1
COc1ccc(C(C)=O)cc1CN1CCn2cccc2C1C (stereo not given) | -51.16
Cc1ncc(CN(C)CC(O)c2ccc(Br)cc2)s1 (stereo not given) | 19.44
Cn1cnnc1C1CCCN1C(=O)Nc1cccc(OC(F)F)c1 (stereo not given) | -73.45
CCc1ccccc1OCCN(C)C(=O)CCN1CCCCO1 | 2.137
CC(=O)N(C)CC(=O)NCC1(c2c(F)cccc2F)CCCC1 | -102.3
NC(=O)CS(=O)(=O)Cc1csc(-c2ccc(F)cc2)n1 | -114.2
Cc1cc(C)c(N(CC(O)CNCc2ccco2)S(C)(=O)=O)c(C)c1.O=C(O)c1ccccc1 (stereo not given) | 59.67
CCn1ncc2c1C(COC)CN(Cc1cnn(C)c1)C2 (stereo not given) | -1.77
Oc1ccccc1CN1CCCCCC1c1cccs1 (stereo not given) | -50.57
